The text below walks through data of PubChem BioAssay AID1224862 (National Center for Advancing Translational Sciences (NCATS), 2016).

Inconclusive results are not listed. Values without a mark were called inactive. The source made the active and inactive calls. Calls come from the whole dose curve; as a rule, active = well fitted cell-killing curve with a large enough effect; inconclusive = small, poorly fitted or top-dose-only effect, or effect the other way; inactive = flat fitted curve, though single readings scatter.

The experiment in a line: Compound cytotoxicity measured by an ATP content assay as a counter-screen for lead compounds in human astrocytoma cell line (SNB-19). Conditions: SNB-19 astrocytoma viability, ATP luminescence; series mostly up to 46.1 µM; activity change, negative = cytotoxicity: at the top concentration. On the procedure: National Center for Advancing Translational Sciences [NCATS] Johns Hopkins University School of Medicine Florida State University Assay Overview: Many compounds can cause cytotoxicity at high compound concentrations. […] The compound cytotoxicity may also cause side effects or toxicity in human. Thus, the compound cytotoxicity needs to be measured in each cell type and each compound incubation time - same as these in the compound screening assay. The compound cytotoxicity can be measured by cell viability assays such as the ATP content assay. We use an ATP content assay kit for cell viability measurement. It measures ATP content (level) in human astrocytoma cell line (SNB-19) using a luminescence readout that is proportional to viable cell numbers. Decrease in the luminescence signal after the compound treatment indicates reduced cell viability and cell death caused by compound treatment.
Assay Protocol Summary: The medium for SNB-19 cells is composed of RPMI 1640 (ATCC, Cat.# 30-2001), 10% fetal bovine serum (FBS) (GE healthcare Life Sciences, Cat.# SH30071.03), and 1% Pen/Strep (Gibco, Cat.# 15140-122). The ATP content assay kit (PerkinElmer, Cat.# 6016731) was used to determine cell viability. The reagent was reconstituted and prepared as described by the manufacturer. Cells were seeded in 384- or 1536-well assay plates and cultured at 37 C with 5% CO2 for 16 to 20 hours. The typical cell seeding density in the 1536-well plate assay is 250 cells/well in 3ul medium for SNB-19 cells in tissue culture treated plates. Compounds were added to cells and incubated for a specific time such as 6, 24, or 72 hours before addition of the reagent mixture of the ATP content assay kit at 1:1 ratio. After incubation at room temperature for 10 minutes, the luminescence intensity in assay plates was measured using a ViewLux plate reader (PerkinElmer). […] The percentage inhibitions of the decreased cell viability by small molecules were then calculated that indicate compound cytotoxicity.
Regarding `Cc1cccc(C#Cc2ccccc2)n1`, the Potency is 24.5 µM (active). For the compound `O=c1c(-c2ccc(O)cc2)coc2cc(OC3O[C@H](CO)[C@H](O)[C@H](O)[C@H]3O)cc(O)c12` (stereo not given in full), the “activity change, negative = cytotoxicity” value is -18.9%. For the compound `O=C1NC(=O)C(=Cc2ccc(-c3ccc(F)cc3)o2)S1`, the “activity change, negative = cytotoxicity” value was -5.67%. `NC(N)=NN=C(/C=C/c1ccc([N+](=O)[O-])o1)/C=C/c1ccc([N+](=O)[O-])o1`: the Potency was 17.3 µM (active).

On to `Oc1ccc(/C=C/c2cc(O)cc(O)c2)cc1`, for which the Potency was 24.5 µM (active).

Consider `Nc1cc(C(F)(F)F)ccc1S`, for which the “activity change, negative = cytotoxicity” value was -3.16%.

On to `CC(C(=O)O)c1ccc(C(=O)c2ccccc2)s1` (stereo not given), for which the “activity change, negative = cytotoxicity” value was -14.1%.

For `COCCn1c2c([n+](Cc3cnccn3)c1C)C(=O)c1ccccc1C2=O`, the Potency was 0.0155 µM (active). The same measure, in the same setting: as for `O=C1C(Cl)=C(NCCN2CCOCC2)C(=O)c2ncccc21`, the figure is 6.15 µM (active). Turning to `C=CCCCCCCCCC(=O)O`, the “activity change, negative = cytotoxicity” value was -4.48%.

On to `O=C(Nc1ccc(OC(F)(F)F)cc1)c1sccc1NCc1ccnc2ccccc12`, for which the “activity change, negative = cytotoxicity” value was -25%. Turning to `COc1cc2nc(-c3ccc(N4CCN(C)CC4)cc3)nc(NCCN3CCOCC3)c2cc1OC`, the “activity change, negative = cytotoxicity” value was -25.2%. Same read-out and setting: with `O=C(O)[C@@H](c1ccc(OCc2ccc3ccccc3n2)cc1)C1CCCC1` the figure was 5.33%. On to `COc1ccc(CC2=NN3C([C@@H](CCc4ccccc4)[C@@H](C)O)=NC(C)C3C(=O)N2)cc1OC` (stereo not given in full), for which the “activity change, negative = cytotoxicity” value was 10.1%.

Turning to `CC(C)OC(=O)CCCC=CC[C@@H]1[C@H](C=C[C@@H](O)COc2cccc(C(F)(F)F)c2)[C@H](O)C[C@@H]1O`, the “activity change, negative = cytotoxicity” value is -1.19%. For `Cc1[nH]c(C=C2C(=O)Nc3ccccc32)c(C)c1CCC(=O)O`, the “activity change, negative = cytotoxicity” value is 3.28%. Still for that read-out and setting: with `CN1CC(=O)N2C(Cc3c([nH]c4ccccc34)[C@H]2c2ccc3c(c2)OCO3)C1=O` (stereo not given in full) the figure was 12.4%; with `O=C(O)c1ccccc1NCCc1ccccc1`, 27.1%; with `O=C(O)c1ccccc1Nc1cccc(C(F)(F)F)c1`, -21.9%. The same measure, in the same setting: with `Nc1ccc(O)c(C(=O)O)c1` the figure was -4.62%; with `CCC(C(=O)O)c1ccc(N2Cc3ccccc3C2=O)cc1` (stereo not given), -10.4%. `CS(=O)(=O)c1ccc(-c2cn3ccccc3n2)cc1`: the Potency is 12.3 µM (active). Consider `NC1CCC(Nc2nc(Nc3ccc(C(=O)N4CCCCC4)cc3)c3ncn(-c4cccc(F)c4)c3n2)CC1` (stereo not given), for which the “activity change, negative = cytotoxicity” value was 10.2%.

Take `N#CC1(c2ccc(NC(=O)c3cccnc3NCc3ccncc3)cc2)CCCC1`: the “activity change, negative = cytotoxicity” value is -12.2%. Take `NC(=O)c1cccc2[nH]c(-c3ccc([C@H]4CCCN4)cc3F)nc12`: the Potency is 5.48 µM (active). For `O=c1oc2cc(O)ccc2s1`, the “activity change, negative = cytotoxicity” value is -3.49%.

Turning to `Cc1cc(O)c2c(c1)C(=O)c1cc(O)cc(O)c1C2=O`, the “activity change, negative = cytotoxicity” value was -13%. The same measure, in the same setting: with `O=C(Nc1ccc(C(=O)O)c(O)c1)c1ccccc1` the figure was 4.12%. As to `Oc1cc(O)cc(/C=C/c2ccc(O)c(O)c2)c1`, the Potency was 24.5 µM (active).

With `CC1(C)OC2=C(C(=O)c3ccccc3C2=O)[C@H](NCc2ccccc2)[C@H]1O`, the Potency is 8.91 µM (active). In the case of `CC(=C(CCOC(=O)C(C)C)SSC(CCOC(=O)C(C)C)=C(C)N(C=O)Cc1cnc(C)nc1N)N(C=O)Cc1cnc(C)nc1N`, the “activity change, negative = cytotoxicity” value is -24.1%. Regarding `O=c1[nH]nc(Sc2ncc([N+](=O)[O-])s2)n1-c1ccc2c(c1)OCCO2`, the Potency is 4.89 µM (active).

Take `CC(=O)OC(C)OC(=O)C(C)c1ccc(-c2ccccc2)c(F)c1` (stereo not given): the “activity change, negative = cytotoxicity” value is -19.8%. Turning to `O=C(/C=C/c1ccccc1)NCCO`, the “activity change, negative = cytotoxicity” value is 9.32%. The same measure, in the same setting: as for `CC(C)(C)COc1ccc(-n2cc(C(=O)O)cn2)cc1C#N`, the figure is 4.08% [at 88.3 µM]; as for `O=C(c1ccccc1)c1ccc2n1CCC2C(=O)O` (stereo not given), 0.488%.

As for `CC(C)c1ccc2oc3nc(N)c(C(=O)O)cc3c(=O)c2c1`, the Potency is 1.55 µM (active).

Take `CNC(=O)c1ccccc1Sc1ccc2c(/C=C/c3ccccn3)n[nH]c2c1`: the Potency was 10.9 µM (active). In the case of `O[C@@H](COc1cccc2ncccc12)CN1CCN(C2c3ccccc3[C@@H]3[C@H](c4ccccc42)C3(F)F)CC1` (stereo not given in full), the “activity change, negative = cytotoxicity” value was 2.37%.

In the case of `O=C(Oc1ccccc1)c1cccc(C(=O)Oc2ccccc2)c1`, the “activity change, negative = cytotoxicity” value is 9.64% [at 96.3 µM].
